Source: PubChem BioAssay
JMJD2A Tudor: blocks the human JMJD2A Tudor domain; O75164; AlphaScreen JMJD2A-Tudor / H3K4me3 peptide binding; Potency, µM (highest dose often 114 µM), actives largely listed as inhibitors; actives 4.4% (n = 390,000); also: nearly all actives have a fitted effect of over 50% in size
Target sequence (O75164 whole entry, looked up, the tested form may be a part): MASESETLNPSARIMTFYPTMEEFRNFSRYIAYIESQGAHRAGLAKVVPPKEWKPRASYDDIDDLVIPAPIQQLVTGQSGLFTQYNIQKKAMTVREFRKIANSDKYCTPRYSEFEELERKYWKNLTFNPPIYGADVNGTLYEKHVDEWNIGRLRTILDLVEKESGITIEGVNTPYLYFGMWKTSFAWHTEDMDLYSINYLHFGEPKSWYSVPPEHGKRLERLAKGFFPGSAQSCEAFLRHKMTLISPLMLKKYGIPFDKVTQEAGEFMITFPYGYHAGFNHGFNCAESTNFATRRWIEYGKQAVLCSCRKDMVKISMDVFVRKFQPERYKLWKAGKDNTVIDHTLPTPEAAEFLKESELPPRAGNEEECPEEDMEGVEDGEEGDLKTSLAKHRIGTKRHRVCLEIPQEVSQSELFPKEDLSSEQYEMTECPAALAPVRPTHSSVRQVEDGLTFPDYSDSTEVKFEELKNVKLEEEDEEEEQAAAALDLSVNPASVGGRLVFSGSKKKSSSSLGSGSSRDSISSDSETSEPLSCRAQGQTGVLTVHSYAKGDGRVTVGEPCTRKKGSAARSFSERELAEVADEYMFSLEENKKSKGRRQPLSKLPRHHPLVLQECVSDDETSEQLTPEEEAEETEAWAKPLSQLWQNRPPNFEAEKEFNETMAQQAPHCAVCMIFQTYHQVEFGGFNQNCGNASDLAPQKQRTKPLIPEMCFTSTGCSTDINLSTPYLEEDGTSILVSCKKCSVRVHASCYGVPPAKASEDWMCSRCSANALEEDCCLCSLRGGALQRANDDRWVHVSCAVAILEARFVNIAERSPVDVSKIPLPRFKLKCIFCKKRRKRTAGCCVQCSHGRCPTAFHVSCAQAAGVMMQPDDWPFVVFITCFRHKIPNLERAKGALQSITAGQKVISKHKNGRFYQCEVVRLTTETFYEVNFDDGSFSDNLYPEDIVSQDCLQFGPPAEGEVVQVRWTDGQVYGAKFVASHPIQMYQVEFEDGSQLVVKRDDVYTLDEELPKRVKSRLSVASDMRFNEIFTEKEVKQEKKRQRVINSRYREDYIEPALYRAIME
Sfp inh: blocks B. subtilis Sfp PPTase activity; Q9F4F7; AID 1490; Biochemical Sfp PPTase activity, qHTS; Potency, µM, hits mostly inhibitors; actives 3.5% (n = 310,000);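 also: the enzyme is Sfp with the accession as filed and its product quenches rhodamine fluorescence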
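Buffer: 50 mM Hepes-Na pH 7.6, 10 mM MgCl2, 0.01% Nonidet P-40, 0.01% BSA. Enzyme 15 nM, pre-exposed to compound 15 min; substrates then added and fluorescence change tracked over 30 min.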
BAZ2B inh: inhibitors of human BAZ2B bromodomain; AID 504333; Potency, µM (doses to about 114 µM), actives largely listed as inhibitors; Q9UIF8; AlphaScreen BAZ2B-H3K14Ac peptide displacement; actives 4.4% (n = 360,000); also: nearly all actives have a fitted effect of over 60% in size
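Multi-concentration screen (max 110 uM) measuring displacement of acetylated histone H3 peptide from BAZ2B by AlphaScreen, using 50 nM protein, 50 nM peptide and 10 ug/mL streptavidin donor plus Ni-chelate acceptor beads.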
G9a block: G9a (human) methyltransferase inhibition; G9a H3K9 monomethylation, AlphaScreen, 2 h; Potency, µM (top dose mostly 102 µM), most hits filed as inhibitors; actives 8.8% (n = 350,000); AID 504332; also: nearly all actives have a fitted effect of over 75% in size
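AlphaScreen read-out: biotin-H3K9 peptide (500 nM) methylation by 20 nM enzyme with 20 uM SAM, 2 h at room temperature after 15 min compound preincubation; anti-monomethyl H3K9 antibody plus donor/acceptor beads, 10 min dark.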
HP1b chromo inh: inhibitors of HP1-beta chromodomain binding to methylated histone tails | AID 540317 | AlphaScreen HP1-beta / biotin-H3K9me3 peptide binding | Potency, µM (titrated, usually from 114 µM), hits mostly inhibitors | actives 0.56% (n = 390,000); also: nearly all actives have a fitted effect of over 70% in size
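HP1-beta protein (50 nM final) preincubated 30 min at room temperature with biotinylated H3(1-18)K9me3 peptide (50 nM) in PBS pH 7.4, 0.01% Tween-20, then compound added for 30 min. AlphaScreen streptavidin donor/nickel chelate acceptor beads (10 ug/mL final), 30 min dark, luminescence read.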
Each line names hits and unclear results; the compound was inactive in the other large screens; ! = not confirmed by another sample. A selection: hits, their analogues and other compounds. The true share with any hit is near 12%. Calls follow the shape of the dose curve; as a rule, active = well fitted curve in the direction sought with a large enough effect; inconclusive = small, poorly fitted or top-dose-only effect, or another doubt; inactive = no such curve, though single readings can be large; an effect the other way counts as inactive or inconclusive.

Cc1ccc(-c2cc(-c3ccc4c(c3)OCO4)c(C#N)c(N)n2)o1	Sfp inh 10µM, G9a block inconclusive (no result: BAZ2B inh)
COc1cc(C(=O)Nc2sc3c(c2C#N)CCN(C(C)=O)C3)cc(OC)c1OC	none
CCOC(=O)N1CCN(C(=O)c2ccc(CS(=O)(=O)c3ccccc3OC)o2)CC1	Sfp inh 79.4µM
CCCCCSc1nnc(-c2cc(Br)ccc2N)c(=O)[nH]1	G9a block 45µM
O=C(CNCc1cccs1)Nc1ccc(N2CCCCCC2)cc1	JMJD2A Tudor 22.4µM, BAZ2B inh 22.4µM, G9a block 8.91µM, HP1b chromo inh 25.1µM
CCn1c(C)nc2cc(S(N)(=O)=O)ccc21	JMJD2A Tudor 14µM (no result: G9a block)
Cc1cccc(S(=O)(=O)NNC(=O)Cc2cccn2C)c1	JMJD2A Tudor 40µM, G9a block 50µM
CCCC(=Nc1ccccc1OC)C1=C(O)CC(c2ccccc2)CC1=O (centres undefined)	G9a block inconclusive
COc1ccc(NS(=O)(=O)c2cccc(C(=O)N/N=C/c3ccc4c(c3)OCCO4)c2)cc1	Sfp inh 15.8µM
Cc1ccccc1NC(=S)c1ccc2ccccc2n1	Sfp inh 28µM, BAZ2B inh 10µM, G9a block 11µM
Brc1cccc(OCCCNC2CCCC2)c1	JMJD2A Tudor 16µM, BAZ2B inh inconclusive, G9a block 16µM
CCC(Sc1ncnc2sc3c(c12)CCCC3)C(=O)OC(C)C (centres undefined)	none (no result: Sfp inh)
CCOc1ccc(N2C(=O)Cc3ccccc3C2=O)cc1	none
COc1cccc(-c2n[nH]c(=S)n2Cc2ccco2)c1	JMJD2A Tudor 20µM, Sfp inh 31.6µM, G9a block 3.16µM
Clc1ccc(-n2nnnc2-c2cnc3ccccc3c2-c2ccccc2)cc1	G9a block 14µM
Cc1cc(C)c(OCC(=O)N(Cc2ccc(N(C)C)cc2)Cc2ccco2)c(C)c1	JMJD2A Tudor 20µM, BAZ2B inh 8.9µM, G9a block 13µM, HP1b chromo inh inconclusive (no result: Sfp inh)
Cc1ccccc1C(=O)N1N=C(c2ccc(NS(C)(=O)=O)cc2)CC1c1cccs1 (centres undefined)	G9a block inconclusive
O=C(COC(=O)CSc1ccc2ccccc2c1)NC1CCCC1	G9a block inconclusive
C=CCNCCCCOc1cccc(Br)c1	JMJD2A Tudor 0.708µM, Sfp inh 44.7µM, BAZ2B inh 31.6µM, HP1b chromo inh inconclusive (no result: G9a block)
COCC(=O)Nc1nnc(-c2cccs2)s1	G9a block 44.7µM
C=CCn1c(C)cc(C)c(C#N)c1=O	BAZ2B inh inconclusive
CCOc1ccc(C2C=C(c3ccccc3)Nc3nnnn32)cc1 (centres undefined)	G9a block 50.1µM
CN1C(=O)/C(=C/C=C2\SCCN2C)N(C)C1=S	G9a block 40µM, HP1b chromo inh inconclusive
COC(=O)CCC(=O)Nc1ccc(S(=O)(=O)N2CCCCCC2)cc1	none
CC(C)CCN(CC(=O)NC1CCCC1)C(=O)C(=O)Nc1ccc2c(c1)OCCO2	none
C=CCOc1cccc(C2C(C(=O)c3cc4ccccc4o3)=C(O)C(=O)N2c2cc(C)on2)c1 (centres undefined)	JMJD2A Tudor inconclusive, G9a block 40µM
Cc1nc2ccccc2c(=O)n1Cc1ccco1	none
Cc1ccc(-c2nc(S(=O)(=O)c3ccc(C)cc3)c(N3CCOCC3)o2)cc1	JMJD2A Tudor 79.4µM, BAZ2B inh inconclusive, G9a block 4.47µM, HP1b chromo inh inconclusive
C[C@H](CCC(=O)OCc1cn(CC(=O)c2ccc(O)cc2)nn1)C1CC[C@H]2[C@@H]3CC[C@@H]4C[C@H](O)CC[C@]4(C)[C@H]3C[C@H](O)[C@]12C (some centres undefined)	none (no result: Sfp inh, BAZ2B inh, G9a block)
CCC(C)NC(=O)C1CN(S(=O)(=O)c2ccccc2)CCN1S(=O)(=O)c1ccccc1 (centres undefined)	none
CC(C)=CCC/C(C)=C/CNC(=O)C[C@H]1C[C@H](C(=O)N2CCOCC2)[C@@]2(C)c3[nH]c4cc(-c5ccco5)ccc4c3CCN2C1=O	JMJD2A Tudor 40µM, HP1b chromo inh inconclusive (no result: Sfp inh, BAZ2B inh, G9a block)
CC(=O)NS(=O)(=O)c1ccc(NC(=S)Nc2ccccc2)cc1	none
CCN(CC)C(=O)CSc1nnc2[nH]c(=O)cc(C)n12	none (no result: Sfp inh)
CN(C)S(=O)(=O)c1cccc(NC(=O)COC(=O)c2cccc(S(=O)(=O)N3CCc4ccccc4C3)c2)c1	BAZ2B inh inconclusive, G9a block 1.6µM
CCOC(=O)c1cc2c(=O)n3cccc(C)c3nc2n(CC(C)C)c1=NC(=O)c1ccco1	none (no result: G9a block)
COc1ccc(/C=N/Nc2nc(NCc3ccco3)nc(Nc3ccc(OC)cc3)n2)cc1	BAZ2B inh inconclusive
CCOc1cc(/C=C2\NC(=S)N(C)C2=O)ccc1OCc1ccc(C(=O)O)cc1	JMJD2A Tudor inconclusive, BAZ2B inh 71µM, G9a block inconclusive
Cc1cc(Br)ccc1NC(=O)CNC(=O)CN(C)Cc1nc2ccccc2c(=O)[nH]1	none
COc1cccc(/C=N/N2C(=O)CSC2=S)c1O	JMJD2A Tudor 10µM, Sfp inh inconclusive, BAZ2B inh 3.2µM, G9a block 8.9µM, HP1b chromo inh inconclusive
Cc1c(C(=O)Nc2nnc(C3CC3)s2)oc2ccccc12	none (no result: Sfp inh)
O=C(O)[C@@H]1C[C@H](C(=O)O)N1	G9a block 12µM! (no result: BAZ2B inh)
CCN1/C(=C\C=C2\C(=O)N(c3ccccc3)C(=S)N2C)Sc2ccccc21	Sfp inh inconclusive, G9a block inconclusive (no result: BAZ2B inh)
CCOC(=O)C1=C(C)Nc2ccccc2N=C1NC(=O)C(c1ccccc1)c1ccccc1	none
CCOc1ccc(NC(=O)c2nn(C)c(C(=O)Nc3ccc(OCC)cc3)c2[N+](=O)[O-])cc1	none
Cc1ccc(NC(=S)N/N=C/c2c(C)[nH]c3ccccc23)cc1	JMJD2A Tudor 44.7µM, BAZ2B inh 44.7µM, G9a block 50.1µM, HP1b chromo inh inconclusive
Clc1ccc(Nc2nc(-c3ccccc3)c3ccccc3n2)c(Cl)c1	none (no result: Sfp inh)
O=C(Nc1nnc(Cc2ccccc2)s1)C1CCN(C(=O)c2ccco2)CC1	Sfp inh 50µM, G9a block 10µM, HP1b chromo inh inconclusive
C=CCn1c(SCc2nc3sc(C(=O)O)c(C)c3c(=O)[nH]2)nnc1-c1ccc(F)cc1	none
CCC(C(=O)N1CCN(S(C)(=O)=O)CC1)c1ccccc1 (centres undefined)	none
Cc1ccc(-c2noc(C3CCCN(C(=O)c4ccccc4Br)C3)n2)o1 (centres undefined)	G9a block 25.1µM
CC(C)N1CCc2c(sc(NC(=S)NC(=O)c3ccccc3)c2C#N)C1	JMJD2A Tudor inconclusive, Sfp inh 40µM, BAZ2B inh inconclusive, G9a block 10µM
Clc1ccc(/C=N/Nc2nnc(Cl)c3ccccc23)cc1	none
O=C(CCNc1ccc(Br)cc1)c1cccc([N+](=O)[O-])c1	JMJD2A Tudor 20µM, BAZ2B inh inconclusive, G9a block 3.2µM, HP1b chromo inh 79µM
Cc1ccc(S(=O)(=O)N2CCN(CC(=O)N/N=C/c3ccc(C)o3)CC2)cc1	G9a block inconclusive
O=C(NCCCN1CCOCC1)c1cc(-c2ccc(Br)cc2)nc2ccccc12	none (no result: Sfp inh)
COc1ccccc1CNC(=O)COC(=O)c1ccc(C)s1	none (no result: Sfp inh)
O=S(=O)(c1ccc2c(c1)N(Cc1ccc(Cl)cc1)C1CCCN21)N1CCOCC1 (centres undefined)	G9a block 50.1µM
